The source made the active and inactive calls.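 Rule for the calls: active = inhibition above 20% together with a positive visual image hit; inconclusive = visual image hit but inhibition not above 20%; inactive = no visual image hit.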 Where a SMILES comes first, the peptide text is derived from it. The star is where a group is joined. Boc = CC(C)(C)OC(=O)*
Assay: inhibitors of TNFa-induced NFkB p65 translocation, primary screen, imaging, HUVEC, MLSMR starter and 10KST1 sets (AID 438);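 note: compound added about 3h40 before a 20 min TNFalpha stimulation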;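 for inhibition: signal is the nuclear over cytoplasmic p65 intensity ratio per well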
Settings: HUVEC TNFa-induced p65 nuclear translocation; cell count: measured here: nuclei count (cytotoxicity indicator), at 2.08 µM; inhibition: at 2 µM, stronger effect = higher value, 0% TNFa-plus-vehicle, 100% no-TNFa wells

Structure (SMILES) | inhibition | cell count
Cc1nc2ccccc2c(=O)n1NC(=O)c1c(O)c2c(n(CC(C)C)c1=O)CCCC2 | 4% (inactive) | 439
CCN(CC)C(=O)C1=C(C)NC(=O)NC1c1c(F)cccc1Cl (stereo unspecified) | -7.5% (inactive) | 410
COc1ccccc1OCc1ccc(C(=O)OCC2CCCO2)o1 (stereo unspecified) | -5% (inactive) | 640
Cc1nc(CNS(=O)(=O)c2ccc3c(c2)OCCO3)cs1 | 0.5% (inactive) | 309
c1ccc(CC2CCN(Cc3nc(-c4ccccc4)no3)CC2)cc1 | 4.2% (inactive) | 229
CC(C)(C)OC(=O)N1CCCC1C(=O)N1CCCC1C(=O)N1CCCC1C(=O)O (stereo not drawn) (Boc-Pro-Pro-Pro-OH; configuration not given here) | -6.9% (inactive) | 302
Cc1[nH]c(=O)[nH]c(=O)c1S(=O)(=O)N1CCN(c2cccc(Cl)c2)CC1 | 4.2% (inactive) | 799
Cc1csc(SCC(=O)NC(=O)NCc2ccccc2)n1 | -17.1% (inactive) | 624
O=C1CC(N2CCC(C(=O)N3CCCCC3)CC2)C(=O)N1 (stereo unspecified) | 4% (inactive) | 349
COc1ccc(S(=O)(=O)NC2CCCCC2)c(C)c1C | 8.4% (inactive) | 426
O=C(NCc1ccccn1)c1ccc2nc(-c3ccco3)c(-c3ccco3)nc2c1 | -27.2% (inactive) | 626
CN1CCCN(C(=O)c2cc(=O)[nH]c3ccccc23)c2nc3ccccc3nc21 | -0.6% (inactive) | 369
COc1cc2c(cc1OC)CN(C(=O)COc1ccc(C#N)cc1)CC2 | -7.5% (inactive) | 283
